Screen size: about 68,000 compounds; about 2,700 (4%) showed an effect of 50% or more. This excerpt belongs to a sample that is enriched for strong results.

This assay deals with Plasmodium berghei. As to the kind of experiment: Screen against P. berghei liver stage (PbLuc), transformed with Luciferase, at 2uM. It is filed as functional, HepG2. Conditions: tested at 2 uM.
Consider `COc1ccccc1OCCC(=O)N1CCCC1Cn1cc(C)cn1` (configuration not stated), for which the INHIBITION is recorded as -14.11%.

Consider `O=C(NCc1cc[nH]n1)N1CCCCC(N2CCCC2)C1` (configuration not stated), for which the INHIBITION is on record as 8.37%.

Take `Cc1ccc(C(=O)N2CCC3(CC2)CCN(Cc2ccccn2)C3=O)o1`: the INHIBITION was 2.5%.

Consider `Cc1nc(C2CCCN(C(=O)C3=NN(C(C)C)C(=O)CC3)C2)no1` (configuration not stated), for which the INHIBITION was 21.24%.

With `Cc1ccc(S(=O)(=O)NC[C@H]2OC[C@@H](NCc3ccccc3)[C@@H]2O)cc1`, the INHIBITION is on record as 75.87%.

On to `Cc1n[nH]cc1CNCc1cccc(OCC(F)(F)F)c1`, for which the INHIBITION was found to be 36.91%.

As for `CC[C@@H]1N(Cc2ccsc2)CCC[C@]12CCC(=O)N2CCOC`, the INHIBITION is given as -27.69%.

For the compound `CCn1nc(C)c(CN(CCOC)C(=O)c2ccccc2N(C)C)c1C`, the INHIBITION is reported as 15.74%.

As for `CCN(C)Cc1cccc(CNC(=O)CSCc2ccncc2)c1`, the INHIBITION is recorded as -56.58%.

In the case of `CC(c1cccnc1)N(C)Cc1ccccn1` (configuration not stated), the INHIBITION turned out to be -18.23%.

`Cc1nc(N2CCC3(CCCNC3=O)C2)nc2c1CCCC2` (configuration not stated): the INHIBITION stood at 62%.

Regarding `CCN(Cc1ccco1)C(=O)NCc1nnc2n1CCC2`, the INHIBITION is reported as 11.78%.

Turning to `Cc1cnn(CCNCc2nc(CNC(=O)c3ccccc3)no2)c1`, the INHIBITION is listed as 47.23%.

For the compound `Cc1c(Br)cccc1C(=O)NCC1CCNCC1`, the INHIBITION worked out at 5%.

For the compound `Cc1nnc2n1CCN(C(C(=O)N1CCCCC1)c1ccccc1)C2` (configuration not stated), the INHIBITION is -40.65%.

For the compound `COCC1Cn2nnc(-c3cnn(C)c3)c2CN1Cc1ccc(C)s1` (configuration not stated), the INHIBITION is 52.77%.

Consider `CC(c1ccc(F)c(F)c1)N1CCN(Cc2nccn2C)CC1` (configuration not stated), for which the INHIBITION came out at 62.13%.

On to `Cc1ccc(-c2ncc(C(=O)N3CCCC(CCN)C3)c(O)n2)cc1` (configuration not stated), for which the INHIBITION is recorded as 41.07%.

For `Cc1cnn(CC2CN(Cc3nc(-c4ccccn4)no3)CCO2)c1` (configuration not stated), the INHIBITION is on record as -5.09%.

For `COCc1ncc(CN2CCC3(CCC(=O)N(CC(C)O)C3)CC2)cn1` (configuration not stated), the INHIBITION is -40.15%.

`COc1ccc(C2CCCCCN2S(N)(=O)=O)cc1` (configuration not stated): the INHIBITION is given as -16.65%.

With `COCCN1CCCC(O)(CN2CCN(c3cc(C)ccn3)CC2)C1=O` (configuration not stated), the INHIBITION is listed as 17.6%.

As to `CC(=O)N1CCS(=O)(=O)[C@@H]2CCN(CC(C)C)CC[C@@H]21`, the INHIBITION came to 60%.

For the compound `COc1ccccc1S(=O)(=O)N1CCN(C)[C@@H]2CS(=O)(=O)C[C@@H]21`, the INHIBITION is reported as 40.88%.

For `CCn1cnnc1CNC(=O)N1CCCC1`, the INHIBITION was 33.82%.

For the compound `COc1ccc(OC)c(C2CCN(C(=O)C3CCS(=O)(=O)CC3)C2)c1` (configuration not stated), the INHIBITION is -18.57%.

Take `CCN1C[C@@H]2[C@@H](OC)CCN(C(=O)c3cc(C)nn3CC)[C@@H]2C1`: the INHIBITION is recorded as 66.46%.

`Cc1nc(C(=O)NC2CCN(CCOc3ccc(Br)cc3)CC2)cs1`: the INHIBITION is 31.51%.

`Cc1ccc(OCC2CCCN(c3nc(CO)cs3)C2)cc1` (configuration not stated): the INHIBITION amounted to -43.42%.

Consider `COc1ccc(-c2cnc(CN3CCn4c(C)nnc4C3)o2)cc1`, for which the INHIBITION was determined as -19.76%.

Consider `Cc1nc(NCc2nncn2C2CC2)c2c(CC(C)C)csc2n1`, for which the INHIBITION is given as 36.86%.

Regarding `CC(C)N1CCc2c(c(COc3cccnc3)nn2CC2CC2)C1`, the INHIBITION is -0.59%.

On to `COCCN1C[C@@H]2CC[C@H]1CN(CC(=O)Nc1ccn(C)n1)C2`, for which the INHIBITION was determined as 5.28%.

For `CN(CC(=O)N(CCC#N)c1ccccc1)C1CCc2ccccc21` (configuration not stated), the INHIBITION stood at -25.33%.

As to `Cc1ccc(CN2CCN(c3cncc(N(C)C)n3)CC2=O)cc1C`, the INHIBITION worked out at 27.72%.

Regarding `Cc1cc(C(=O)N2C[C@H](C(C)C)[C@@H](N(C)C)C2)cs1`, the INHIBITION was 68.66%.

For the compound `OC1(CN2CCC(Oc3cccnc3)CC2)CNCCOC1` (configuration not stated), the INHIBITION was determined as 3.58%.

Consider `CCc1nnc2n1CCN(C(=O)Cc1csc(-c3ccco3)n1)C2`, for which the INHIBITION is -5.2%.

With `COC[C@@]12CCO[C@@H]1CCN(C(=O)Cc1ccccc1F)C2`, the INHIBITION is -26.85%.

On to `COc1ccc(C(=O)N2CCOCC2c2[nH]ncc2C)cc1F` (configuration not stated), for which the INHIBITION was -53.71%.

As for `CC(=O)NCCC1CCCCN1S(=O)(=O)c1ccc2ccccc2c1` (configuration not stated), the INHIBITION came to 29.89%.

As for `CNc1cncc(C2CCN(C(=O)c3coc(C)n3)CC2)n1`, the INHIBITION is listed as -16.56%.

On to `CC(=O)c1cccc(NC(=O)CCn2nc(-c3cccs3)oc2=O)c1`, for which the INHIBITION is reported as 15.28%.

For `CCSc1cc(C(=O)NCc2ccc(C(=O)NC)cc2)ccn1`, the INHIBITION was 19.48%.

As to `Cc1nc(NCCc2noc(C3CCCO3)n2)c2sccc2n1` (configuration not stated), the INHIBITION is given as 49.63%.

For `CCN1CCN(C(=O)NCc2cc[nH]n2)CC1`, the INHIBITION came out at 56.02%.

For the compound `CNC(=O)[C@@]12CCO[C@@H]1CCN(Cc1ccc3c(c1)OCO3)C2`, the INHIBITION worked out at 39.02%.

In the case of `Cc1ccc(N(C)S(=O)(=O)c2cc(C(=O)O)cs2)cc1`, the INHIBITION is reported as -29.54%.

For the compound `CCc1nc(C2CCCN2C(=O)c2ccc3c(c2)COC3)no1` (configuration not stated), the INHIBITION is listed as 16.18%.

For the compound `CN1CC(=O)N(c2cccc(F)c2)CC12CCN(S(=O)(=O)C1CC1)C2` (configuration not stated), the INHIBITION is reported as -12.36%.

For `Cc1noc(C)c1CN1C[C@@H](C(=O)O)[C@H](c2ccccc2)C1`, the INHIBITION was -0.59%.

Consider `CCn1cc(C(=O)N2CCOC(c3nc(-c4cccs4)no3)C2)cn1` (configuration not stated), for which the INHIBITION was -36.52%.

The values above are taken from ChEMBL document CHEMBL4513216, “Probing the Open Global Health Chemical Diversity Library for Multistage-Active Starting Points for Next-Generation Antimalarials” (ACS Infect Dis, 2020).
